# Most compounds without a hit are left out; they make up all but 3.8% or so of the library.
# Ecoli rRNA inh – selective bacterial rRNA inhibition in E. coli; E. coli WT GFP vs humanized-ribosome RFP mutants, fluorescence, 24 h; hits give low values; DMSO median 0, no signal -100; GFP signal change (wild-type ribosome), % (test concentration not listed); 350,000 tested, 1.6% active; AID 720706;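 active = significant combined selectivity score with lowered wild-type GFP, culture density cut under 30%, mutant RFP and density less affected; inactive = any of these conditions unmet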
# ADAM10 inh – inhibits human ADAM10 | O14672 | recombinant ADAM10, EDANS/DABCYL FRET peptide cleavage, 3 h | inhibition, % at 7 µM | 370,000 tested, 0.62% active | AID 720582;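 active = inhibition above a per-campaign cutoff equal to the mean of compounds falling between control-based bounds plus 3 SD, cut at about 20% in these data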;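 also: 0% = DMSO wells while the 100% control is not disclosed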
# Target sequence (O14672 214-748 limits assumed): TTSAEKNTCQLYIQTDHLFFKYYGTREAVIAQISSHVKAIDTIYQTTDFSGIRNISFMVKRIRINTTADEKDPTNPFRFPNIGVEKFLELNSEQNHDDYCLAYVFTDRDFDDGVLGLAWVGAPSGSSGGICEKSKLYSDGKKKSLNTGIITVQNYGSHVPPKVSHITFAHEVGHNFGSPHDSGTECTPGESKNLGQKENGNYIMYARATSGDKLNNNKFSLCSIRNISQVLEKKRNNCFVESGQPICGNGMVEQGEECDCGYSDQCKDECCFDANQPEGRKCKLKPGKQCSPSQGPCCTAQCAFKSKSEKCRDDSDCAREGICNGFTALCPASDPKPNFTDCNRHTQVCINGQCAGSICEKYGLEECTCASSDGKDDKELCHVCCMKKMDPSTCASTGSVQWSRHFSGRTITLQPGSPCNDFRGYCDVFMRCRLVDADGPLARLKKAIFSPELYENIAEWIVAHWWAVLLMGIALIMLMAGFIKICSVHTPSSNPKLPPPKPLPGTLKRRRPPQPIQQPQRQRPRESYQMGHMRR
# FGF22 binding – FGF22 (human) thermal shift binding | Q9HCT0 | activity (Tm shift, normalised), % at 9.99 µM | 340,000 tested, 1.5% active | recombinant FGF22 thermal shift, SYPRO orange fluorescence; percent of sucrose octasulfate shift, DMSO zero;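 active = mean Tm shift, scaled 0 neutral to 100 positive control, at about 1.3% or above, every replicate too, limit read from the data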
# KLK7 zymogen act – activators of human kallikrein-7 zymogen | 370,000 tested, 0.9% active | purified proKLK7, EDANS-DABCYL substrate fluorescence; 100% is mature enzyme control, 0% vehicle | activation, % at 7 µM;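 active = activation above the mean of all tested compounds plus 3 SD, computed per campaign excluding outliers beyond control limits, cut at about 13% in these data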
# ADAM17 inh – ADAM17 inhibition, QFRET primary screen | P78536 | recombinant ADAM17, EDANS/DABCYL FRET peptide cleavage | inhibition, % at 6.95 µM | 370,000 tested, 0.83% active;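 active = inhibition above the mean of compounds lying between control limits plus 3 SD, set per campaign, cut at about 8.5% in these data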;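 also: 0% = DMSO-only wells as the low control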
# An asterisk follows results filed as active; nt = no result shown.
SMILES,Ecoli rRNA inh,ADAM10 inh,FGF22 binding,KLK7 zymogen act,ADAM17 inh
C=CCN(C(=O)c1csnn1)C(C(=O)NCc1ccc(F)cc1)c1ccccc1F (stereo unspecified),-2.2,0.1,42.9*,0.5,1.1
O=C(Nc1ccc2c(c1)[C@H]1C[C@H](CC(=O)N3CCCCC3)O[C@H](CO)[C@H]1O2)NC1CCCCC1,-4.2,nt,nt,nt,nt
Cc1noc(NS(=O)(=O)c2ccc(NC(=O)CSc3nc4c(cc3C#N)CCCC4)cc2)c1C,-24.7*,-15.7,nt,1.6,-3.1
CCOC(=O)c1nc(NCc2ccccc2)c2ccccc2n1,-35.5,1.3,43.7*,-0.1,-1.5
Cc1ccc(N2NC(=O)/C(=C/c3ccc(-c4ccc(Cl)c(C(=O)O)c4)o3)C2=O)cc1,15.4,-10.6,0.1,0.1,-2.8
CCCCn1c(SC(C)C(=O)c2ccc(OC)cc2)nc2cc(S(N)(=O)=O)ccc21 (stereo unspecified),nt,26.1*,nt,0.0,19.7*
Cc1nnc(NC(=O)CSc2nc3ccccc3[nH]2)s1,0.1,6.6,0.2,0.2,-0.9
Cc1ccc(C(=O)OCc2c(C)noc2C)cc1NC(=O)c1ccco1,3.5,5.7,43.7*,0.4,6.7
CCOC(=O)C1CCCN(C(=S)Nc2ccc(Nc3ccccc3)cc2)C1 (stereo unspecified),-29.9*,7.2,0.1,1.2,4.1
C[C@H](CO)N1C[C@H](C)[C@@H](CN(C)C(=O)Nc2ccc(C(F)(F)F)cc2)Oc2ccc(NC(=O)Nc3ccc(C(F)(F)F)cc3)cc2C1=O,-2.8,25.8*,0.1,0.3,12.8*
Fc1ccc(Cn2cc(C(=S)N3CCOCC3)c3ccccc32)cc1,-26.3*,7.6,0.0,0.3,1.5
CC(C)NC(=O)Nc1ccc2c(c1)C(=O)N(C)C[C@H](C)[C@@H](CN(C)C(=O)NC(C)C)O2,2.9,nt,nt,nt,nt
C/C(=N\Nc1ccc([N+](=O)[O-])cc1)c1ccc(C#N)cc1,-2.5,5.0,-0.1,-0.2,0.2
C[C@@H]1CN([C@H](C)CO)C(=O)c2cccc(NC(=O)Nc3ccc4c(c3)OCO4)c2O[C@H]1CN(C)Cc1ccc(-c2ccccc2)cc1,-5.8,nt,-0.2,nt,nt
COc1ccc(CNC(=O)C[C@H]2C[C@H]3c4cc(NS(C)(=O)=O)ccc4O[C@H]3[C@H](CO)O2)cc1,-1.4,nt,0.1,nt,nt
C/C=C/c1ccc2c(c1)O[C@@H](CN(C)C(=O)CC)[C@H](C)CN([C@@H](C)CO)S2(=O)=O,-0.7,nt,0.1,nt,nt
CO[C@H]1CN(C)C(=O)c2cc(NC(=O)c3cnccn3)ccc2OC[C@H](C)N(CC2CC2)C[C@H]1C,0.3,nt,0.4,nt,nt
O=S1(=O)N[C@@H](Cc2ccccc2)COc2cccc(N3CCC[C@H]3CO)c21,-27.2*,3.2,-0.4,0.0,-3.8
O=C(Nc1ccc2c(c1)[C@H]1C[C@H](CC(=O)N3CCOCC3)O[C@H](CO)[C@H]1O2)c1ccc2c(c1)OCO2,-1.5,nt,-0.2,nt,nt
C=CCc1ccc(OCCOCCOc2cccc3ccc(C)nc23)c(OC)c1,nt,2.0,nt,0.4,-0.8
COc1cccc(C(=O)NCCN2C(=O)S/C(=C/c3cccs3)C2=O)c1OC,-39.2*,1.8,0.5,1.6,0.6
CN(C(=O)C1CCN(S(=O)(=O)c2ccccc2[N+](=O)[O-])CC1)C1CCCCC1,-17.1,9.1,43.8*,0.4,2.7
O=C(CN1C(=O)NC2(CCCc3ccccc32)C1=O)c1ccc(F)cc1 (stereo unspecified),-1.3,-12.5,0.1,-0.4,-1.6
Clc1ccc(-c2cnn3c(-c4ccncc4)ccnc23)cc1,nt,13.2,44.0*,0.0,0.7
CCCNC(=O)Nc1ccc2c(c1)C(=O)N(C)C[C@H](OC)[C@@H](C)CN(Cc1ccncc1)[C@H](C)CO2,-0.3,nt,nt,nt,nt
SMILES,Ecoli rRNA inh,ADAM10 inh,FGF22 binding,KLK7 zymogen act,ADAM17 inh
CC[C@H]1C/C=C\C[C@H](CC)NC(=O)[C@@H](C)CC(=O)N1,4.7,nt,nt,nt,nt
CC(C)c1nnc(NC(=O)CSc2nc3ccccc3[nH]2)s1,-28.2*,-3.6,0.1,-0.1,-1.1
COCCN1C(=O)CC(NNC(=O)c2ccc(S(=O)(=O)N3CCCC3)cc2)C1=O (stereo unspecified),-17.7,-3.2,43.3*,0.3,-2.1
COc1ccc(CNc2nn3c(-c4cccc(C(=O)N(C)C)c4)cnc3s2)cc1,-7.0,0.3,-0.1,-0.1,2.1
COCc1cn(CC[C@@H]2CC[C@H](NC(=O)Nc3ccc(OC)cc3)[C@H](CO)O2)nn1,3.0,nt,0.0,nt,nt
O=C(C[C@@H]1C[C@@H]2c3cc(NC(=O)Cc4ccncc4)ccc3O[C@@H]2[C@H](CO)O1)NCc1cccnc1,4.3,nt,-0.3,nt,nt
Cc1cc(C(=O)CN2C(=O)NC3(CCC(C)CC3)C2=O)c(C)n1C (stereo unspecified),8.6,-0.2,43.3*,0.3,-7.8
COc1cccc(NC(=O)C[C@@H]2CC[C@@H]3[C@H](COc4ccc(NC(C)=O)cc4C(=O)N3C)O2)c1,0.2,nt,0.1,nt,nt
Cn1ccc2c(-c3ccc(F)cc3)cc3c(c21)C1CCC3C1 (stereo unspecified),-1.6,-7.1,0.0,-0.2,-6.3
O=S(=O)(Nc1cccc2ccccc12)c1cccc2nonc12,-27.4*,1.9,0.0,-0.7,-1.4
CC(C)c1[nH]nc2c1C(c1ccc(OC(=O)c3ccco3)cc1)C(C#N)=C(N)O2 (stereo unspecified),-26.9*,7.2,0.0,-0.2,-2.7
O=C(Cc1ccccc1)N1CC[C@@H]2[C@H]1c1cc(-c3ccccc3)ccc1N[C@@H]2CO,-47.2,nt,-0.5,nt,nt
Cc1cccc(/C=N/NC(=O)Cc2cccs2)c1,-19.4*,5.6,-0.1,0.5,1.6
C[C@@H]1CN([C@H](C)CO)C(=O)c2cc(NC(=O)NC3CCCCC3)ccc2O[C@@H](C)CCCCO[C@@H]1CN(C)C(=O)CCC(F)(F)F,0.2,nt,0.1,nt,nt
COc1ccc(-n2cnc3scc(-c4ccc(OC)c(OC)c4)c3c2=O)cc1,7.8,-0.2,0.0,0.2,-2.1
CC(C)NC(=O)N1[C@H](CO)[C@@H]2c3ccccc3N(C(=O)C3CCC3)C[C@@H]21,4.2,nt,0.0,nt,nt
CC(C)(C)OC(=O)NCCCCCNC(=O)c1nc[nH]c1C(=O)NCc1ccc(CNC(=O)OC(C)(C)C)cc1,-1.3,22.6*,-0.6,0.3,12.4*
O=C(O)c1ccc(NC(=O)c2cccc(N3C(=O)C4C5CCC(C5)C4C3=O)c2)cc1 (stereo unspecified),nt,7.4,nt,0.1,0.0
Cn1nc(C(F)(F)F)c(-c2cccc(C(F)(F)F)c2)c1NC(=O)Nc1ccc(F)cc1,-28.0*,9.0,0.2,0.3,6.8
COCC(=O)Nc1ccc2c(c1)OC[C@H](C)N(C(=O)c1ccccc1)C[C@@H](C)[C@@H](OC)CN(C)C2=O,0.2,nt,-0.6,nt,nt
C[C@H]1CN([C@@H](C)CO)C(=O)c2cc(C#CCc3ccccc3)cnc2O[C@H]1CN(C)Cc1cccnc1,5.9,nt,-0.2,nt,nt
CCCn1c(N)c(C(=O)CSc2nnc(C3CC3)n2C2CC2)c(=O)[nH]c1=O,9.1,-5.4,43.0*,0.2,-1.2
CCc1cccc(NC(=S)Nc2cccc3ccccc23)c1,-24.7*,-217.0,0.0,-12.2,-60.1
COc1cc(/C=C2\CC(C(C)(C)C)C/C(=C\c3cc(OC)c(OC)c(OC)c3)C2=O)cc(OC)c1OC (stereo unspecified),6.3,-3.0,-0.2,-0.4,-6.1
COCCNC(=O)NC(=O)CN1CCN(C(c2ccccc2)c2ccccc2)CC1,11.2,12.0,43.3*,0.6,-0.6
O=C(c1csc(Nc2cccc3ccccc23)n1)N1CCCC1,-32.0*,-34.0,-0.4,-1.4,-7.2
C[C@H](CO)N1C[C@H](C)[C@H](CN(C)C(=O)Nc2ccc3c(c2)OCO3)OCCCC[C@H](C)Oc2ccc(NS(=O)(=O)c3ccc(Cl)cc3)cc2C1=O,-0.5,nt,0.2,nt,nt

# Bioassay records: PubChem BioAssay, several laboratories
